Test results from PubChem BioAssay (NCATS).
Results filed as inconclusive are left out. Calls of active or inactive are those of the source. Calls follow the shape of the dose curve; as a rule, active = well fitted curve in the direction sought with a large enough effect; inconclusive = small, poorly fitted or top-dose-only effect, or another doubt; inactive = no such curve, though single readings can be large; an effect the other way counts as inactive or inconclusive.

Legend:
CASKI = experiment: Primary qHTS to identify gynecologic anti-cancer compounds using libraries of approved drugs and bioactive compounds (AID 1345084); conditions: Gynecologic cancer cell panel viability, ATPlite luminescence, 48 h; series mostly up to 57.5 µM; also: nearly all actives have a fitted effect of over 55% in size
In short: (§1)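 Cytotoxicity screen measuring ATP content by luciferase luminescence. Each compound is applied at five concentrations for 48 h at 37 C with 5% CO2.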

HeLa = experiment: as above; conditions: Gynecologic cancer cell panel viability, ATPlite luminescence, 48 h; series mostly up to 57.5 µM
In short: as §1

SKOV3 = experiment: as above; conditions: Gynecologic cancer cell panel viability, ATPlite luminescence, 48 h; series mostly up to 57.5 µM
In short: as §1

[1] = qHTS assay to identify inhibitors of the type 1 interferon - major histocompatibility complex class I in skeletal muscle: Counter screen cell viability and HiBit confirmation (AID 1347412); conditions: iHSKM muscle cells + IFN-b, HiBiT or CellTiter-Glo, 24 h; for activity change, negative = inhibition: Viability, at 45.9 µM (top of the series); for Potency: HiBiT; as to all read-outs here: nearly all actives have a fitted effect of over 60% in size
In short: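 HLA-B*08:01–HiBiT knock-in immortalized human myoblasts (C25cl48) stimulated with 4.0 ng/ml human IFN-beta and dosed with compound in a 12-point 1:3 titration (top final 46 uM). After 24 hrs at 37 C, HiBiT lytic luminescence or CellTiter Glo ATP read out.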

PA-1 = experiment: Primary qHTS to identify gynecologic anti-cancer compounds using libraries of approved drugs and bioactive compounds (AID 1345084); conditions: Gynecologic cancer cell panel viability, ATPlite luminescence, 48 h; series mostly up to 57.5 µM; also: nearly all actives have a fitted effect of over 55% in size
In short: as §1

Tov112D = experiment: as above; conditions: Gynecologic cancer cell panel viability, ATPlite luminescence, 48 h; series mostly up to 57.5 µM
In short: as §1

Es-2 = experiment: as above; conditions: Gynecologic cancer cell panel viability, ATPlite luminescence, 48 h; series mostly up to 57.5 µM
In short: as §1

JEG-3 = experiment: as above; conditions: Gynecologic cancer cell panel viability, ATPlite luminescence, 48 h; series mostly up to 57.5 µM
In short: as §1

Tov-21-G = experiment: as above; conditions: Gynecologic cancer cell panel viability, ATPlite luminescence, 48 h; series mostly up to 57.5 µM
In short: as §1

Hek293T = experiment: as above; conditions: Gynecologic cancer cell panel viability, ATPlite luminescence, 48 h, control line for the selectivity index; series mostly up to 57.5 µM
In short: as §1

OV90 = experiment: as above; conditions: Gynecologic cancer cell panel viability, ATPlite luminescence, 48 h; series mostly up to 57.5 µM
In short: as §1
% is scaled to controls: 0 for no effect and ±100 for the full control effect; potency is read from the fitted curve at half-maximal effect.

Cn1cncc1C(N)(c1ccc(Cl)cc1)c1ccc2c(c1)c(-c1cccc(Cl)c1)cc(=O)n2C (configuration not stated)
inactive: Potency (CASKI) | Potency (HeLa) | Potency (SKOV3) | activity change, negative = inhibition [1] -22.3%

O=C(Nc1nc2ccccc2n1CCc1ccccc1)c1ccccc1
active: Potency (PA-1) 31600 nM
inactive: Potency (CASKI) | Potency (HeLa)

C[C@@H]1C[C@H]2O[C@@H]2/C=C\C=C\C(=O)Cc2c(Cl)c(O)cc(O)c2C(=O)O1
inactive: activity change, negative = cytotoxicity (CASKI) -0.527% [at 11.6 µM] | activity change, negative = cytotoxicity (Tov112D) -26.2% [at 11.6 µM]

COc1cccc(Nc2ncnn3ccc(CN4CC[C@@H](N)[C@H](O)C4)c23)c1
active: Potency (Tov-21-G) 5620 nM | Potency [1] 6250 nM
inactive: Potency (CASKI) | Potency (Es-2) | Potency (HeLa) | Potency (JEG-3)

COc1ccc(CC2C(=O)NC(C)C(=O)N(C)C3Cc4ccc(cc4)Oc4cc(ccc4OC4OC(CO)C(O)C(O)C4O)CC(C(=O)NC(C)C(=O)NC(C)C(=O)N2C)N(C)C3=O)cc1 (configuration not stated)
active: Potency (CASKI) 631 nM | Potency (Es-2) 398 nM | Potency (HeLa) 2000 nM | Potency (Hek293T) 158 nM | Potency (SKOV3) 1410 nM | Potency (Tov-21-G) 1260 nM | Potency (Tov112D) 501 nM

CO[C@H]1/C=C/[C@@](C)(O)/C=C/C(=O)O[C@H](C)[C@@H](C)CC/C=C/1C
active: Potency (CASKI) 11200 nM | Potency (SKOV3) 12600 nM | Potency (Tov-21-G) 10000 nM

Cc1cc(O)c(-c2ccc([C@@H](C)CN(C)C)cc2)c2c1[nH]c(=O)c1sccc12
inactive: activity change, negative = inhibition [1] -2.3%
active: Potency (CASKI) 251 nM | Potency (Es-2) 282 nM | Potency (HeLa) 447 nM | Potency (Hek293T) 158 nM | Potency (PA-1) 282 nM | Potency (Tov-21-G) 316 nM | Potency (Tov112D) 282 nM | Potency [1] 78.7 nM

CC(C)[C@@](C)(O)[C@@H]1CN(c2nc(-c3[nH]nc4ncccc34)c(F)cc2Cl)CCN1
inactive: Potency (CASKI) | Potency (Es-2) | Potency (HeLa) | Potency (Hek293T) | Potency (OV90) | Potency (Tov112D)
active: Potency (JEG-3) 25100 nM

COc1cc2c(cc1OC)-c1[nH]nc(Nc3cccc(F)c3)c1C2
active: Potency (CASKI) 891 nM | Potency (Es-2) 1410 nM | Potency (HeLa) 562 nM | Potency (PA-1) 316 nM | Potency (Tov-21-G) 2240 nM | Potency (Tov112D) 282 nM

C=CC(=O)Nc1cc(Nc2ncc(Cl)c(-c3c[nH]c4ccccc34)n2)c(OC)cc1N(C)CCN(C)C
active: Potency (CASKI) 2240 nM | Potency (HeLa) 12600 nM | Potency (Hek293T) 11200 nM | Potency (JEG-3) 12600 nM | Potency (OV90) 3980 nM | Potency (PA-1) 6310 nM | Potency (Tov-21-G) 15800 nM | Potency (Tov112D) 15800 nM

CC(C)(C)Nc1nc2cc(Cl)c(Cl)cc2nc1S(C)(=O)=O
active: Potency (CASKI) 35500 nM | Potency (Hek293T) 28200 nM | Potency (JEG-3) 15800 nM | Potency (SKOV3) 20000 nM | Potency (Tov-21-G) 28200 nM

CN(C)C/C=C/C(=O)Nc1cccc(C(=O)Nc2cccc(Nc3ncc(Cl)c(-c4c[nH]c5ccccc45)n3)c2)c1
active: Potency (CASKI) 1580 nM | Potency (Es-2) 8910 nM | Potency (HeLa) 2000 nM | Potency (PA-1) 2820 nM | Potency (Tov112D) 1260 nM | Potency [1] 1110 nM
inactive: activity change, negative = inhibition [1] 0.891%

CC(Oc1ccc2[nH]nc(/C=C/c3cnn(CCO)c3)c2c1)c1c(Cl)cncc1Cl (configuration not stated)
active: Potency (Es-2) 20000 nM | Potency (HeLa) 1580 nM | Potency (Hek293T) 10000 nM | Potency (PA-1) 6310 nM | Potency (Tov-21-G) 3550 nM

C=C1C(=O)O[C@@H]2[C@H]1CCC(C)=C1CCC(=O)O[C@]12C
inactive: Potency (CASKI) | Potency (HeLa) | Potency (Tov112D)

COc1cccc(-c2cc(NCc3ccc4c(c3)OCO4)nc(N)n2)c1
active: Potency (Es-2) 1410 nM | Potency (HeLa) 1000 nM | Potency (JEG-3) 1410 nM | Potency (PA-1) 1000 nM | Potency (Tov-21-G) 1000 nM | Potency (Tov112D) 447 nM

COc1ccc(-c2ccc3c(N4CCOCC4)nc(N4CC(C)OC(C)C4)nc3n2)cc1CO (configuration not stated)
active: Potency (CASKI) 1120 nM | Potency (Hek293T) 1580 nM | Potency (OV90) 2820 nM | Potency (PA-1) 2510 nM | Potency (SKOV3) 794 nM | Potency (Tov-21-G) 1260 nM
inactive: Potency (JEG-3)

CO[C@H]1/C=C/C=C/C=C/C[C@H](OC(=O)[C@@H](C)NC(=O)C2CCCCC2)[C@H](C)[C@@H](O)/C(C)=C/CCc2cc(O)cc(c2)NC(=O)C1
active: Potency (Es-2) 1780 nM | Potency (HeLa) 3550 nM | Potency (Hek293T) 708 nM | Potency (PA-1) 355 nM | Potency (SKOV3) 3160 nM | Potency (Tov-21-G) 2820 nM
inactive: Potency (JEG-3)

C#CC[C@H](c1nc2cc(Cl)ccc2c(=O)n1Nc1ccccc1)N(CCCN)C(=O)c1cccc(Cl)c1F
inactive: Potency (OV90)
active: Potency (Es-2) 7940 nM | Potency (HeLa) 3160 nM | Potency (Hek293T) 14100 nM | Potency (Tov112D) 355 nM

CN(C)c1nc(NC2CCC(NC(=O)c3ccc(F)c(F)c3)CC2)nc2ccccc12 (configuration not stated)
inactive: Potency (CASKI)
active: Potency (Hek293T) 28200 nM | Potency (OV90) 11200 nM | Potency (PA-1) 14100 nM

CC[C@]1(O)CC2CN(CCc3c([nH]c4ccccc34)[C@@](C(=O)OC)(c3cc4c(cc3OC)N(C)[C@H]3[C@@](O)(C(=O)OC)[C@H](OC(C)=O)[C@]5(CC)C=CCN6CC[C@]43[C@@H]65)C2)C1 (some centres not stated)
active: Potency (CASKI) 1120 nM | Potency (Es-2) 794 nM | Potency (HeLa) 708 nM | Potency (OV90) 3160 nM | Potency (PA-1) 282 nM | Potency (Tov-21-G) 316 nM | Potency (Tov112D) 282 nM

CCC(C)C(=O)OC1CC(O)C23C4OCC5(C(O)CC2C1(C)C(O)O4)C3C(=O)CC1(C)C(c2ccoc2)CC2OC215 (configuration not stated)
inactive: Potency (CASKI) | Potency (JEG-3)
active: Potency (Hek293T) 10000 nM | Potency (OV90) 1780 nM | Potency (Tov112D) 11200 nM

CCCNc1ccc2ncc(-c3ccc4[nH]ncc4c3)n2n1
active: Potency (CASKI) 8910 nM | Potency (HeLa) 4470 nM | Potency (Hek293T) 2000 nM | Potency (PA-1) 2820 nM | Potency (Tov-21-G) 3160 nM | Potency (Tov112D) 3550 nM
